# Screening data (PubChem BioAssay)
# This excerpt belongs to a sample that is enriched for hits.
# TDP1 cell CPT – DT40-hTDP1 cell growth loss with CPT | chicken DT40 Tdp1-/-;hTDP1 cells + 20 nM CPT, ATP luminescence, 48 h | 12% of 420,000 active | Potency, µM (doses to about 46.2 µM), for the others: at the highest dose activity change, negative = growth inhibition, usual class: inhibitors; further: potency means the concentration at half of the fitted maximal effect; nearly all actives have a fitted effect of over 55% in size
#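 Chicken DT40 Tdp1-/- cells complemented with human TDP1, 400 cells/well, exposed to compounds plus 20 nM camptothecin for at least 48 h at 37 C; viability read as ATP content by CellTiter-Glo luminescence.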
# 12-LOX inh – blocks human arachidonate 12S-lipoxygenase | purified 12hLO, xylenol orange hydroperoxide absorbance | AID 1671190 | Potency, µM (series often up to 108 µM), without a hit: at the highest dose activity change, negative = inhibition, most hits filed as inhibitors | 1.1% of 580,000 active | P18054; further: potency means the concentration at half of the fitted maximal effect
# Target sequence (P18054 whole entry, looked up): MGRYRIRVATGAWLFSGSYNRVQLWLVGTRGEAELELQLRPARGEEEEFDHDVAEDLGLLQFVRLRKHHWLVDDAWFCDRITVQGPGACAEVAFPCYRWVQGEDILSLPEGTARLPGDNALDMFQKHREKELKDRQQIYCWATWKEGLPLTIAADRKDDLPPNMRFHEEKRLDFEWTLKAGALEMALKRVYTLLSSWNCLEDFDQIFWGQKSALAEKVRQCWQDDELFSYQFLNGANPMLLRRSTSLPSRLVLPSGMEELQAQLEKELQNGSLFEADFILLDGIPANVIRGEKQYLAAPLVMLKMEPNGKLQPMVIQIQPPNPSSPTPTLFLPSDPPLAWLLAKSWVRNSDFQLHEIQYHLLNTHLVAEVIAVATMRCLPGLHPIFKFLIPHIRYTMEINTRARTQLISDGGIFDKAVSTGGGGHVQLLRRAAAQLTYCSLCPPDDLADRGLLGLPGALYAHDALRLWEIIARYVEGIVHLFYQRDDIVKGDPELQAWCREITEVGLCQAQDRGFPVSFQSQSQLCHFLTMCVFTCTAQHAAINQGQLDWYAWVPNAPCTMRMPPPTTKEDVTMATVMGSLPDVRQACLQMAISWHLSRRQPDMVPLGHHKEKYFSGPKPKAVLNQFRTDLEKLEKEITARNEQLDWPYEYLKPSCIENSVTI
#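 Purified human 12hLO at 150 nM in 25 mM Hepes, 0.01% Triton X-100, pH 7.0, preincubated 15 min at room temperature with compound. Reaction started with 40 uM arachidonic acid, 30 min at room temperature. Hydroperoxide measured by Fe-xylenol orange, 573/405 nm absorbance ratio.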
# HT1080 IDH1KD tx – kills HT-1080 cells with IDH1 knockdown | HT-1080 IDH1 knockdown viability, ATP luminescence, 48 h | Potency, µM (series often up to 46.1 µM), for the others: at the top dose activity, negative = toxicity, usual class: cytotoxic | 2% of 360,000 active | AID 686971;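 further: potency means the concentration at half of the fitted maximal effect; 0% = DMSO wells and -100% = cell-free medium wells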
#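 HT-1080-IDH1KD cells (IDH1 knocked down), 750/well in RPMI with 5% FBS, treated with compound 48 h at 37 degrees C. Viability by CellTiter-Glo luminescence, normalised to DMSO and no-cell wells; concentration-response curves classed.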
# TDP1 cell noCPT – qHTS for Inhibitors of human tyrosyl-DNA phosphodiesterase 1 (TDP1): qHTS in cells in absence of CPT | DT40 Tdp1-/- hTDP1 cells, no CPT, ATP luminescence, 48 h | Potency, µM (top dose mostly 46.2 µM), for inactives: at the top dose activity change, negative = growth inhibition, hits mostly inhibitors | 15% of 420,000 active | AID 686978, 2013; further: potency means the concentration at half of the fitted maximal effect; nearly all actives have a fitted effect of over 55% in size
#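 Cells were dispensed at 400 per well, compounds added by pin tool, plates incubated ≥48 hr at 37 °C, then CellTiter-Glo added for 30 min at room temperature before luminescence reading. Line: DT40 Tdp1-/- complemented with hTDP1; camptothecin omitted.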
# IL1B secr inh – blocks inflammasome-driven IL-1 beta release | THP-1 LPS/ATP IL-1B secretion, AlphaLISA, 16 h; active compounds read low | 4.7% of 360,000 active | activity change, % at 57.5 µM; in the data active means activity change below about -50%; inconclusive means mostly about -30% to -49%
#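 THP-1 cells pretreated 1 hr with compounds (up to 57.5 uM final), then stimulated with LPS (250 ng/mL final) plus ATP (1.25 mM final); secreted IL-1B measured by AlphaLISA after 16 hr, decreased signal indicating inhibition.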
# HT1080-NT tox – kills 2HG-producing HT-1080-NT fibrosarcoma cells; HT-1080-NT fibrosarcoma viability, CellTiter-Glo ATP luminescence, 48 h; Potency, µM (highest dose often 46.1 µM), without a hit: at the highest dose activity, negative = less viability, usual class: cytotoxic; 1.6% of 360,000 active; AID 686970;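 further: NT is the 2HG producing partner of a matched IDH1 knockdown line; potency means the concentration at half of the fitted maximal effect; 0% = DMSO-treated cells and -100% = media-only wells without cells; nearly all actives have a fitted effect of over 55% in size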
#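 Viability by CellTiter-Glo luminescence after 48 h compound exposure at 37C of HT-1080-NT cells (750/well, RPMI, 5% FBS). % activity scaled between DMSO wells and medium-only wells, then curve-fitted and categorized by curve class.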
# Numbers without * were called inactive; ? = inconclusive; / = not tested or not shown; [ ] = dose if it differs, or a comment. Unless noted, the call rests on the fitted dose curve; in most records, active means well fitted curve in the direction sought with a large enough effect; inconclusive means small, poorly fitted or top-dose-only effect, or another doubt; inactive means no such curve, though single readings can be large; an effect the other way counts as inactive or inconclusive. Unless noted, on the % scale 0 is the no-effect control and ±100 the full control effect.
SMILES,TDP1 cell CPT,12-LOX inh,HT1080 IDH1KD tx,TDP1 cell noCPT,IL1B secr inh,HT1080-NT tox
O=C(COc1ccccc1)Nc1ccc2c(N3CCOCC3)ncnc2c1,/,57%,/,/,/,/
COc1ccccc1-c1nnc(SCc2csc(Nc3ccc(C)cc3)n2)o1,/,40µM*,/,/,/,/
CCNC(=O)C1(C)CCCN(Cc2ccccc2-c2ccccc2)C1 (stereo unspecified),?,-24%,25%,?,41,10%
CCCCN(C(=O)CSc1nnc(Nc2ccc(C)c(C)c2)s1)c1c(N)n(Cc2ccccc2)c(=O)[nH]c1=O,18µM*,-13%,?,?,-77*,-26%
COc1cc(Cl)c(C)cc1NC(=O)CNC(=O)Cn1cnc2ccccc2c1=O,-14%,-1%,-5%,-13%,-12,6%[9.24 µM]
CCn1ncc(Br)c1C(=O)Nc1ccc(F)cc1F,2%,2%,1%,?,1,7%
COC(=O)c1cc2sccc2n1CC(=O)Nc1cc(Cl)ccc1OC,12µM*,-23%,/,10µM*,/,/
O=C(Nc1cccc(S(=O)(=O)N2CCCCC2)c1)c1cnccn1,-13%,-32%,-7%,-29%,10,-7%
COc1ccc(NC2CCCN(C(=O)CCc3scnc3C)C2)cc1 (stereo unspecified),3%,-4%,0%,6%,-6,0%
CCOCCCNC(=O)C1CCN(S(=O)(=O)c2c(C)noc2/C=C\c2ccc(OC)cc2)CC1,-11%,0%,3%,1%,22,0%
CCOc1cccc(-c2c(C(=O)N/N=C(\C)c3cccs3)nnn2-c2nonc2N)c1,?,4%,-1%,?,36,1%
COc1cc(OC)c(NC(=O)CCNC(=O)Cn2cnc3ccccc3c2=O)cc1Cl,18µM*,14%,-2%,?,-1,1%
Cc1c(CCOC(=O)c2cccc([N+](=O)[O-])c2)sc[n+]1CC(=O)c1ccccc1,8.2µM*,2%,-2%,?,-3,-3%
CC1=C(C(=O)Nc2ccc(C)cc2C)C(c2ccccc2)n2nc(SCC(=O)c3ccc(C)cc3)nc2N1 (stereo unspecified),-7%,0%,/,-1%,/,/
COc1cccc(CNC(=O)CSc2ccc(-c3sc(-c4ccccc4)nc3C)nn2)c1,?,-9%,/,18µM*,/,/
COc1ccc(CN2C(=O)[C@@H]3C[C@@H](CN3Cc3ccccc3Cl)Oc3ccccc32)cc1,/,-3%,/,/,/,/
Cc1ccc(C(=O)NCC(=O)OCC(=O)Nc2cc(C)c(C)cc2[N+](=O)[O-])cc1,2%,-7%,2%,3%,7,1%
Cc1cccc(NC(=O)c2ccc3nc(CCc4ccccc4)oc3c2)c1C,18µM*,-16%,/,?,/,/
C=CCc1ccccc1OCCSc1nc(-c2ccc(C(C)(C)C)cc2)nc2cc(=O)[nH]n12,23µM*,10%,/,?,/,/
Cc1nc(SCc2ccc(OCCC(C)C)cc2)n[nH]1,15µM*,3%,-5%,?,23,-3%
CCc1ccc(NC(=O)CN2C(=O)C(=O)N(Cc3ccccc3)C2=O)cc1,/,9%,/,/,/,/
Cn1c(=O)oc2cc(S(=O)(=O)N3CCC(C(=O)N4CCN(c5ccc(Cl)cc5)CC4)CC3)ccc21,2.1µM*,-16%,/,2.3µM*,/,/
Cc1nnc(C)c2c(C)n(Cc3ccc4c(c3)OCO4)c(C)c12,13µM*,-25%,-10%,16µM*,-13,-4%
COc1ccc(C2=NS(=O)(=O)N(C)C(C(=O)NCc3ccccc3)=C2)cc1OC,?,-8%,13%,?,-11,1%
CC1(C(=O)NS(=O)(=O)Cc2ccccc2C(F)(F)F)CCN1C(=O)C/C=C/c1ccccc1 (stereo unspecified),?,-25%,2%,23µM*,27,9%
SMILES,TDP1 cell CPT,12-LOX inh,HT1080 IDH1KD tx,TDP1 cell noCPT,IL1B secr inh,HT1080-NT tox
COc1ccc(OC)c(Nc2nc(NCCCN(C)C)nc(N)c2[N+](=O)[O-])c1,4.6µM*,13%,16µM*,4.6µM*,-99*,-14%
COc1cc(-c2noc(-c3cc(C4CC4)[nH]n3)n2)cc(OC)c1OC,/,-3%,/,/,/,/
Cc1ccc(-c2nc(NC(=O)CSc3cc(C)c4ccccc4n3)ns2)cc1,13µM*,4%,14%,16µM*,51,3%
CC(=O)NCCCC(=O)N1CCOC2(CCN(C(=O)CCCN)CC2)C1,/,3%[6.33 µM],/,/,/,/
O=C(CC1Sc2ccccc2NC1=O)NCc1ccccc1 (stereo unspecified),-4%,-8%,6%,-1%,16,8%
COc1ccc(C(=O)N2CCC(N3C(=O)CCC3C(=O)NCc3ccccc3)CC2)cc1 (stereo unspecified),/,43%,/,/,/,/
O=C(NCc1cccs1)c1ccc2c(c1)N(Cc1ccccc1)C(=O)CS2=O (stereo unspecified),/,-17%,/,/,/,/
CN(C)CCCN(C(=O)c1ccc([N+](=O)[O-])s1)c1nc2cc3c(cc2s1)OCCO3,2.9µM*,-19%,-2%,3.3µM*,-96*,-2%
CCCOc1ccc(/C=N/Nc2cc(N3CCOCC3)ncn2)c(O)c1,?,0%,3.7µM*,10µM*,103,?
CC(=O)N1CCc2c(sc3c2c(=O)n(CCc2ccccc2)c(=O)n3Cc2ccc(Cl)cc2)C1,?,-6%,/,?,/,/
COc1ccccc1OCCCOc1c(C)cc(C)cc1Br,-13%,-8%,11%,-20%,23,6%
O=C(Nc1ccc(NC(=O)c2cccc([N+](=O)[O-])c2)cc1)c1cccc([N+](=O)[O-])c1,-1%,0%,-3%,-37%,-4,-5%
Cc1cc(NC(=O)CCCC(=O)Nc2ccc(F)cc2)no1,-11%,0%,7%,-9%,11,16%
CCOc1ccc(OCCCC(=O)N2CCN(S(=O)(=O)c3ccc(Cl)cc3)CC2)cc1,?,45µM*,12%,?,-15,6%
CNC(=O)c1nn(C)c(=O)[nH]c1=O,16%,0%,16%,3%,11,6%
CCc1ccc(NC(=O)C2=CC(c3ccc(OC)c(OC)c3)=NS(=O)(=O)N2C)cc1,12µM*,20%,-17%,18µM*,-13,?
CCOc1ccc(CCNC(=O)CN2C(=O)CCSc3ccccc32)cc1,5%,10%,-1%,?,-11,4%
COc1ccc(-c2csc(C(C)(O)c3cccc(OC)c3)n2)cc1 (stereo unspecified),16µM*,?,?,?,9,-14%
CN(Cc1ccc(Cl)s1)C(=O)CN1C(=O)N(C)C2(CCCCC2)C1=O,?,12%,16%,-24%,-9,8%
O=C(CSCC(=O)OCn1nnc2ccccc2c1=O)Nc1ccc(Cl)cc1,21µM*,-25%,-2%,?,13,3%
CCCSc1ncc(Cl)c(C(=O)Nc2scc(-c3ccc(C)cc3)c2C(=O)OCC)n1,3%,-8%,/,0%,/,/
Cc1ccnc(NC(=O)c2cc([N+](=O)[O-])cc([N+](=O)[O-])c2)c1,-27%,?,-3%,-7%,9,0%
CCC1CN(C(=O)N2CCC(C(=O)NCCC3=CCCCC3)CC2)c2cc(C)ccc2O1 (stereo unspecified),15µM*,-31%,/,15µM*,/,/
